# Measured values from the supplement of paper PMC4466140.
# B1: unnamed (peptide)
# chain: LLGRKRPVMERVVDI
# Tests used:
# Assay in all cases: SPOT peptide array binding signal intensity (averaged, normalized) (arbitrary units (background-subtracted, floor 0; scale differs between SH3 domains)); higher = stronger binding of the SH3 domain to the peptide
# CaNbp2 = molecular target: CaNbp2
# Procedure, shortened: (§1)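 Cellulose membranes carried synthetic 15-mer peptides with cysteines swapped for serines. These were incubated overnight at 4°C with 10 μg/ml of GST-fused SH3 domains from four yeast species in TBS-based blocking buffer. Binding signal, detected with anti-GST antibody and quantified in Genespotter, is the normalized, background-subtracted spot intensity averaged over replicates, in arbitrary units specific to each domain.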
# CaRvs167 = molecular target: CaRvs167
# Procedure, shortened: as §1
# CaRvs167-3 = molecular target: CaRvs167-3
# Procedure, shortened: as §1
# CaSho1 = molecular target: CaSho1
# Procedure, shortened: as §1
# CaSla1-D1-D2 = molecular target: CaSla1-D1-D2
# Procedure, shortened: as §1
# CaSla1-D3 = molecular target: CaSla1-D3
# Procedure, shortened: as §1
# ScAbp1 = molecular target: ScAbp1
# Procedure, shortened: as §1
# ScBbc1 = molecular target: ScBbc1
# Procedure, shortened: as §1
# ScBem1-D1 = molecular target: ScBem1-D1
# Procedure, shortened: as §1
# ScBzz1-D1 = molecular target: ScBzz1-D1
# Procedure, shortened: as §1
# ScBzz1-D2 = molecular target: ScBzz1-D2
# Procedure, shortened: as §1
# ScCyk3 = molecular target: ScCyk3
# Procedure, shortened: as §1
# ScFus1 = molecular target: ScFus1
# Procedure, shortened: as §1
# ScHof1 = molecular target: ScHof1
# Procedure, shortened: as §1
# ScHse1 = molecular target: ScHse1
# Procedure, shortened: as §1
# ScLsb1 = molecular target: ScLsb1
# Procedure, shortened: as §1
# ScLsb2 = molecular target: ScLsb2
# Procedure, shortened: as §1
# ScLsb3 = molecular target: ScLsb3
# Procedure, shortened: as §1
# ScLsb4 = molecular target: ScLsb4
# Procedure, shortened: as §1
# ScMyo3 = molecular target: ScMyo3
# Procedure, shortened: as §1
# ScMyo5 = molecular target: ScMyo5
# Procedure, shortened: as §1
# ScNbp2 = molecular target: ScNbp2
# Procedure, shortened: as §1
# ScPex13 = molecular target: ScPex13
# Procedure, shortened: as §1
# ScRvs167 = molecular target: ScRvs167
# Procedure, shortened: as §1
# ScSho1 = molecular target: ScSho1
# Procedure, shortened: as §1
# ScSla1-D1-D2 = molecular target: ScSla1-D1-D2
# Procedure, shortened: as §1
# ScSla1-D3 = molecular target: ScSla1-D3
# Procedure, shortened: as §1
# SpAbp1-D1 = molecular target: SpAbp1-D1
# Procedure, shortened: as §1
# SpBbc1 = molecular target: SpBbc1
# Procedure, shortened: as §1
# SpBzz1-D1 = molecular target: SpBzz1-D1
# Procedure, shortened: as §1
# SpBzz1-D2 = molecular target: SpBzz1-D2
# Procedure, shortened: as §1
# SpCyk3 = molecular target: SpCyk3
# Procedure, shortened: as §1
# SpHof1 = molecular target: SpHof1
# Procedure, shortened: as §1
# SpHof1-2 = molecular target: SpHof1-2
# Procedure, shortened: as §1
# SpHof1-3 = molecular target: SpHof1-3
# Procedure, shortened: as §1
# SpHse1 = molecular target: SpHse1
# Procedure, shortened: as §1
# SpLsb1 = molecular target: SpLsb1
# Procedure, shortened: as §1
# SpLsb4 = molecular target: SpLsb4
# Procedure, shortened: as §1
# SpMyo1 = molecular target: SpMyo1
# Procedure, shortened: as §1
# SpNbp2 = molecular target: SpNbp2
# Procedure, shortened: as §1
# SpPex13 = molecular target: SpPex13
# Procedure, shortened: as §1
# SpRvs167 = molecular target: SpRvs167
# Procedure, shortened: as §1
# SpSla1-D1-D2 = molecular target: SpSla1-D1-D2
# Procedure, shortened: as §1
# SpSla1-D3 = molecular target: SpSla1-D3
# Procedure, shortened: as §1
binder,measurement,setting,value
B1,SPOT peptide array binding signal intensity,CaNbp2,595
same,SPOT peptide array binding signal intensity,CaRvs167,14.8
same,SPOT peptide array binding signal intensity,CaRvs167-3,1.75
same,SPOT peptide array binding signal intensity,CaSho1,374
same,SPOT peptide array binding signal intensity,CaSla1-D1-D2,154
same,SPOT peptide array binding signal intensity,CaSla1-D3,150
same,SPOT peptide array binding signal intensity,ScAbp1,33
same,SPOT peptide array binding signal intensity,ScBbc1,5.5
same,SPOT peptide array binding signal intensity,ScBem1-D1,3
same,SPOT peptide array binding signal intensity,ScBzz1-D1,29.5
same,SPOT peptide array binding signal intensity,ScBzz1-D2,24.5
same,SPOT peptide array binding signal intensity,ScCyk3,31.5
same,SPOT peptide array binding signal intensity,ScFus1,163
same,SPOT peptide array binding signal intensity,ScHof1,1
same,SPOT peptide array binding signal intensity,ScHse1,552
same,SPOT peptide array binding signal intensity,ScLsb1,13.2
same,SPOT peptide array binding signal intensity,ScLsb2,≤ 0
same,SPOT peptide array binding signal intensity,ScLsb3,140
same,SPOT peptide array binding signal intensity,ScLsb4,27.5
same,SPOT peptide array binding signal intensity,ScMyo3,4
same,SPOT peptide array binding signal intensity,ScMyo5,1.5
same,SPOT peptide array binding signal intensity,ScNbp2,254
same,SPOT peptide array binding signal intensity,ScPex13,53.5
same,SPOT peptide array binding signal intensity,ScRvs167,7.67
same,SPOT peptide array binding signal intensity,ScSho1,412
same,SPOT peptide array binding signal intensity,ScSla1-D1-D2,158
same,SPOT peptide array binding signal intensity,ScSla1-D3,78.5
same,SPOT peptide array binding signal intensity,SpAbp1-D1,≤ 0
same,SPOT peptide array binding signal intensity,SpBbc1,5.5
same,SPOT peptide array binding signal intensity,SpBzz1-D1,158
same,SPOT peptide array binding signal intensity,SpBzz1-D2,≤ 0
same,SPOT peptide array binding signal intensity,SpCyk3,1
same,SPOT peptide array binding signal intensity,SpHof1,104
same,SPOT peptide array binding signal intensity,SpHof1-2,9.5
same,SPOT peptide array binding signal intensity,SpHof1-3,29.5
same,SPOT peptide array binding signal intensity,SpHse1,470
same,SPOT peptide array binding signal intensity,SpLsb1,0.5
same,SPOT peptide array binding signal intensity,SpLsb4,140
same,SPOT peptide array binding signal intensity,SpMyo1,5
same,SPOT peptide array binding signal intensity,SpNbp2,99.5
same,SPOT peptide array binding signal intensity,SpPex13,16
same,SPOT peptide array binding signal intensity,SpRvs167,14.3
same,SPOT peptide array binding signal intensity,SpSla1-D1-D2,≤ 0
same,SPOT peptide array binding signal intensity,SpSla1-D3,35
